Results filed as inconclusive are left out. Unmarked numbers belong to inactive results. Calls come from the whole dose curve; as a rule, active = well fitted activation curve with a large enough effect; inconclusive = small, poorly fitted or top-dose-only effect; inactive = flat fitted curve, though single readings scatter. Where a SMILES comes first, the peptide text is derived from it. The star is where a group is joined. Hexanoyl = CCCCCC(=O)*

The assay in a line: Primary redox qHTS assay for identification of artifact compounds. (AID 1845223).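 Note: 0% = DMSO and 100% = reference compound.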 Particulars: Amplex Red/HRP redox cycling with DTT, fluorescence; series mostly up to 53.8 µM; redox activity (% of DA3003): at the top concentration. Put shortly:
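Amplex Red (25 uM) and HRP (250 mU/mL) in HBSS, with compounds for 15 min, then 250 uM DTT for 30 min, room temperature, dark. Fluorescence 525/598 nm read; normalized to DMSO and 10 uM DA3003; Hill fit.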
Regarding `O=C(O)C1(c2ccc(-c3ccc(Cl)c(Cl)c3)c(F)c2)CC1`, the “redox activity (% of DA3003)” value is 9.94%.

Take `COc1ccc(Oc2c(Cl)cnn(C3c4ccccc4-c4ccccc43)c2=O)cc1`: the “redox activity (% of DA3003)” value was -3.03%. For `COc1c(-c2ccc(O)cc2)cc(OC)c2c1oc1cc(O)c(OC3OC(CO)C(O)C3O)cc12` (stereo not drawn) the value was 16.4% [at 25.6 µM].

For `N=C(N)c1ccc2nc(-c3cc(CC(=O)NC(CC(=O)O)C(=O)O)cc(-c4cc(S(N)(=O)=O)ccc4O)c3O)[nH]c2c1` (stereo not drawn), the “redox activity (% of DA3003)” value was -4.3%. In the case of `CC1=C2CC(=O)C(C)CC/C=C(\C)CC2(O)OC1=O` (stereo not drawn), the “redox activity (% of DA3003)” value was -6.55%. As for `CC1CC(=O)C2C(O)(C1)CC(O)C13OC1c1c(O)cccc1C(=O)C23O` (stereo not drawn), the “redox activity (% of DA3003)” value was -6.89%. Take `C/C=C/C=C/C=C/C(=O)O[C@@H]1[C@@H](OC)C2=C(C(=O)N(C(CCC(=O)O)C(=O)O)C2)[C@@]2(C)CCCC(C)(C)[C@H]12` (stereo partly drawn): the “redox activity (% of DA3003)” value was 10.6% [at 25.6 µM]. Next, `CCCCCC(=O)N1CCC[C@H]1C(=O)N[C@@H](Cc1ccc(O)cc1)C(=O)OC` (Hexanoyl-Pro-Tyr-OMe): -11.3%; `Cc1c(-c2ccc3c(c2)OCO3)oc2ccc(C(O)C(C)O)cc12` (stereo not drawn): 15%. For `C=C[C@H]1[C@H](O[C@@H]2O[C@H](CO)[C@@H](O)[C@H](O)[C@H]2O)OC=C(C(=O)OC)[C@H]1CCO` the value was -16.2%; for `Cc1cc(CO)c(O)c(C(=O)CC2CC(=O)NC(=O)C2)c1`, -11%. For `CC(C)(O)C1CCC2(C)CCCC(C)(O)C2C1` (stereo not drawn) the value was -1.52%. For the molecule `C[C@]1(OC(=O)/C=C/c2ccccc2)C[C@@H](O)[C@]2(O)C=CO[C@@H](O[C@@H]3O[C@H](CO)[C@@H](O)[C@H](O)[C@H]3O)[C@@H]21`, the “redox activity (% of DA3003)” value was 1.31% [at 25.6 µM].

The record behind these values is PubChem BioAssay (NCATS).
